Coupling enz: qHTS Assay for Inhibitors of Fructose-1,6-bisphosphate Aldolase from Giardia Lamblia: Coupling assay counterscreen; coupling enzyme system counterscreen, AmpLite Red fluorescence; activity change, negative = inhibition, % at 58.2 µM, hits read low; 290,000 compounds, 0.67% hits; AID 2472, 2010; in the data active = activity change below about -30%
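Fluorescence at 525 nm excitation and 598 nm emission measured inhibition of the coupled detection system without aldolase. Compounds (at 57.5 uM final) were preincubated 10 min at room temperature with coupling enzyme reagent before a 20 min substrate/AmpLite Red step.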
Tau fibril FP: qHTS for Inhibitors of Tau Fibril Formation, Fluorescence Polarization. 280,000 compounds, 0.39% hits. Potency, µM (top dose mostly 57.7 µM), inactives show at the top dose activity, negative = inhibition, usual class: inhibitors. K18 P301L tau heparin fibrillization, Alexa594 FP, 6 h. Microtubule-associated protein tau (Homo sapiens), P10636; also: potency is read from the fitted curve at half-maximal effect; nearly all actives have a fitted effect of over 55% in size
Target sequence (P10636 561-689 P618L limits assumed): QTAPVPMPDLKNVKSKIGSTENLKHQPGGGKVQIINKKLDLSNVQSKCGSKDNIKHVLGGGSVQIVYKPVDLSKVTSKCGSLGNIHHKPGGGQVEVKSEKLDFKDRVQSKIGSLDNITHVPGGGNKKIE
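Heparin (20 uM) drove fibril formation of recombinant tau K18 P301L, 15 uM unlabeled with 0.24 uM Alexa 594 label, for 6 hr at 37 C in 100 mM sodium acetate pH 7. Fluorescence polarization (555/632 nm) read 1 hr after 30 uM ThT.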
Tau fibril ThT: qHTS for Inhibitors of Tau Fibril Formation, Thioflavin T Binding. Microtubule-associated protein tau (Homo sapiens), P10636. recombinant tau K18 P301L, heparin-induced fibrillization, ThT fluorescence. Potency, µM (series often up to 57.4 µM), for the others: at the top dose activity, negative = inhibition, most hits filed as inhibitors. 270,000 compounds, 2.1% hits; also: potency is read from the fitted curve at half-maximal effect; nearly all actives have a fitted effect of over 55% in size
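K18 P301L tau (15 uM + 0.24 uM Alexa 594-tagged), heparin 20 uM, NaOAc pH 7, 6 h 37 C; ThT 30 uM, 1 h RT, ex 450/em 510 nm.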
Sfp PPTase inh: qHTS Assay for Inhibitors of Bacillus subtilis Sfp phosphopantetheinyl transferase (PPTase); 4'-phosphopantetheinyl transferase ffp (Bacillus subtilis), Q9F4F7; AID 1490, 2009; Potency, µM, without a hit: largest response in the series, negative = inhibition, hits mostly inhibitors; 310,000 compounds, 3.5% hits; Biochemical Sfp PPTase activity, qHTS;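 also: the enzyme is Sfp with the accession as filed and its product quenches rhodamine fluorescence; potency is read from the fitted curve at half-maximal effect; 0% = enzyme reaction without inhibitor and -100% = no enzyme wells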
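Sfp 15 nM + cpd, 15 min RT; start w/ rhodamine-CoA 5 uM, BHQ-2-YbbR 12.5 uM (final); 50 mM Hepes pH 7.6, 10 mM MgCl2, 0.01% NP-40, 0.01% BSA; read 525/598 nm at 0 and 30 min.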
Tau fluor counter: Counterscreen qHTS for Inhibitors of Tau Fibril Formation, Fluorescence Polarization | tau K18 P301L Alexa594 fluorescence, heparin fibrillization | Potency, µM (titrated, usually from 57.7 µM), without a hit: at the highest dose activity change, negative = decrease | 280,000 compounds, 0.93% hits; also: potency is read from the fitted curve at half-maximal effect; nearly all actives have a fitted effect of over 55% in size
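Human tau K18 P301L (15 uM unlabeled, 0.24 uM Alexa 594-labeled) in 100 mM sodium acetate pH 7 with 20 uM heparin, 6 hr at 37 C. ThT 30 uM added, 1 hr ambient; Alexa 594 FP and total fluorescence read at 555/632 nm.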
Numbers without * were called inactive; ? = inconclusive; . = no result given; [ ] = remark or other dose. In the library only some 5.2% were active in any assay of this set; here they are far more common. Unless noted, calls follow the shape of the dose curve; as a rule, active = well fitted curve in the direction sought with a large enough effect; inconclusive = small, poorly fitted or top-dose-only effect, or another doubt; inactive = no such curve, though single readings can be large; an effect the other way counts as inactive or inconclusive. Unless noted, % is scaled to controls: 0 for no effect and ±100 for the full control effect.

SMILES | Coupling enz | Tau fibril FP | Tau fibril ThT | Sfp PPTase inh | Tau fluor counter
O=C(O)[C@@H]1CSCN1 | . | . | . | 56µM* | .
CC1=C(/C=C/C(C)=C/C=C/C(C)=C\C(=O)O)C(C)(C)CCC1 | 7 | -1% | -10% | 6% | 0%
CCOC(=O)CSc1nnc(CSc2nc(C)cc(C)n2)n1Cc1ccco1 | 3 | 5% | -13% | 20µM* | -2%
Cc1cccc(OCC(=O)NC(Cc2c[nH]c3ccccc23)C(=O)O)c1C (centres undefined) | 0 | 2% | ? | 50µM* | -9%
CCCN(CCC)CC(O)Cn1cc(/C=C/C(=O)c2ccc(C)cc2)c2ccccc21 (centres undefined) | . | -12% | 18µM* | . | ?
CC(=O)Nc1cccc(NC(=O)c2c(-c3ccccc3)c(-c3ccccc3)nn(C)c2=O)c1 | . | 0% | 6% | . | 1%
Cc1[nH]n(-c2ccccc2)c(=O)c1C(c1ccccc1[N+](=O)[O-])C(C#N)C#N (centres undefined) | 3 | . | . | 5% | .
CN(c1ccccc1)S(=O)(=O)c1cccc(NC(=O)c2cc(=O)c3ccccc3o2)c1 | 0 | -27% | -18% | 11% | 13µM*[quencher]
CCOc1ccc(/C=C/C(=O)c2cc(Br)ccc(=O)c2O)cc1 | -2 | ? | 4.5µM* | 20µM* | ?
COc1ccc(CCn2c(O)cc3nn(-c4nc5ccccc5s4)c(=O)c-3c2C)cc1 | -8 | -6% | 18µM* | -4% | ?
CCN1CCCC1Cn1c(-c2ccccc2)nc2c(NC3CCCCC3)nc(C)nc21 (centres undefined) | 1 | -1% | -8% | 17% | -6%
Cc1cc(O)c(C=Nc2ccc(Cl)cn2)c(=O)o1 | 2 | 2% | ? | ? | -4%
Cc1noc(C)c1-c1ccc2ncnc(NCc3cccc(-c4ccccc4)c3)c2c1 | -3 | . | . | 9% | .
N#C/C(=C\c1ccc(O)c(Br)c1)C(=O)NCc1ccccc1 | 26 | 3% | -4% | -20% | -8%
Cc1nc2ccc(N=NN(C)C)cc2[nH]1 | -35* | ? | 10µM* | ? | ?
Oc1ccc(O)c(Cc2nc3ccccc3s2)c1 | 0 | 15% | ? | 50µM* | ?
CCCn1cnc2c(c1=O)c1nc3ccccc3nc1n2Cc1ccccc1OC | 0 | -3% | -14% | 8% | -4%
CCOC(=O)c1c(C)n(CCNC(C)=O)c2ccc(O)cc12 | 1 | 7% | -1% | 8% | -2%
CCC(C)C(=O)Nc1nc(C)c(-c2csc(Nc3ccc(Cl)cc3)n2)s1 (centres undefined) | -1 | 15% | ? | -23% | 14µM*[quencher]
Cc1cccc2nc(-c3ccco3)c(Nc3ccc4c(c3)OCCO4)n12 | 0 | 9% | -16% | -1% | -22%
COCCCNC(=O)c1sc2nc(C)c(C(=O)Nc3ccc(C)cc3C)c(-c3ccccc3Cl)c2c1N | . | -5% | -20% | . | -23%
CCOC(=O)CN1C(=O)S/C(=C/c2cccc([N+](=O)[O-])c2O)C1=O | 9 | 4% | 13µM* | 8% | -23%
c1ccc(-c2nc(N3CCOCC3)c3ccccc3n2)nc1 | 5 | -6% | -21% | 14µM* | -10%
CC(=O)Nc1sc2c(c1C(N)=O)CCC2 | 2 | 8% | 1% | 9% | 5%
Cc1ccccc1N(CC(=O)NCCSCc1ccco1)S(C)(=O)=O | 2 | -9% | -16% | 20µM* | -6%
SMILES | Coupling enz | Tau fibril FP | Tau fibril ThT | Sfp PPTase inh | Tau fluor counter
COc1cc(CNC(C)(C)CO)cc(Br)c1OCc1ccccc1 | 2 | 3% | -2% | 5% | 4%
CCOC(=O)C1=C(C)NC2=C(C(=O)c3ccccc32)C1c1cccc2ccccc12 (centres undefined) | -3 | 13% | ? | 8% | 14µM*[quencher]
Cc1c(Cl)c(C(F)F)nn1CC(=O)NC1C(=O)N2C(C(=O)O)=C(CSc3nnnn3C)CSC12 (centres undefined) | -1 | ? | ? | ? | -4%
CCCCOc1cccc(C2C(C(=O)c3ccc(C)o3)=C(O)C(=O)N2c2nnc(C)s2)c1 (centres undefined) | 3 | . | . | 50µM* | .
COc1ccc(-n2c(=O)c3ccc(C(=O)NCc4ccc(C)cc4)cc3n(CC(=O)Nc3cccc(F)c3)c2=O)cc1 | . | ? | 14% | . | -13%
CN(C)CCCN(C(=O)c1ccc(S(=O)(=O)N2CCc3ccccc3C2)cc1)c1nc2ccc(F)cc2s1 | 1 | . | . | 45µM* | .
CCOC(=O)C1CCCCN1Cc1ccc(F)c(Br)c1 (centres undefined) | 1 | 4% | -5% | 63µM* | -12%
COc1ccc(Nc2cc(C(=O)NC3CCCC3)c3ccccc3n2)c(OC)c1 | 2 | 14% | -8% | 19% | -27%
COc1ccc(-n2c(SCC(=O)C(C)(C)C)nc3c(sc(=S)n3-c3ccccc3)c2=O)c(OC)c1 | -7 | . | . | 3.5µM* | .
CC(=O)CC1OC(=O)C(Br)=C1NCc1ccccc1 (centres undefined) | 2 | ? | 8.9µM* | -10% | -19%
CCOc1ccc(N2C(=O)CN(C)C2=S)cc1 | 0 | -3% | 1% | -3% | 0%
Cc1ccc(NC(=O)Nc2nnc(Cc3ccc([N+](=O)[O-])cc3)s2)cc1C | -1 | ? | ? | -10% | 5µM*[quencher]
C=CCC(O)[C@H](Cc1cnc2ccccc2c1)[C@H](/C=C/CCCC)c1ccccc1 (some centres undefined) | 1 | . | . | 0% | .
COc1cccc(N2CCN(C(=O)c3c(C)oc4ncnc(N5CCCCC5)c34)CC2)c1 | . | -2% | ? | . | -12%
CC(=O)Nc1ccn(C2OC(C(COC(C)=O)NC(=O)C(COCc3ccccc3)NC(=O)OC(C)(C)C)C(OC(C)=O)C2OC(C)=O)c(=O)n1 (centres undefined) | -1 | . | . | -2% | .
CCOC(=O)c1ccc(NC(=S)NCCc2ccc(F)cc2)cc1 | -1 | 28µM* | 6% | 11% | ?
COCCNC(=O)CCCn1c(SCC(=O)Nc2cccc(C)c2)nc2c(sc3ccccc32)c1=O | . | ? | ? | . | -12%
